# Laboratory results published in the supplement of paper PMC12669032.
# Unmarked numbers belong to inactive results.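 The calls were made as follows: active = AUC reduced over 20% with Padj below 0.05 in at least 2 of 3 replicates; inactive = otherwise.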
# Key:
# Assay in all cases: growth AUC relative to DMSO control (median of replicates) (fraction); higher = more growth (less inhibition), active = hit call of the paper
# Conditions in all cases: 20 µM; 24 h
# Akkermansia muciniphila = test system: Akkermansia muciniphila
# Procedure, shortened: (§1)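 Area under the growth curve was normalised to the plate median of solvent-only wells, except on the industrial chemical plate, where row and column medians were used. Curves came from gut bacterial monocultures grown anaerobically at 37 °C in mGAM with 20 µM compound (1% DMSO), starting at OD600 0.05 and read at OD600 every hour for 24 h. The minimum OD of each curve was set to 0, and values are medians of three biological replicates grown on separate days.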
# Bacteroides caccae = test system: Bacteroides caccae
# Procedure, shortened: as §1
# Bacteroides clarus = test system: Bacteroides clarus
# Procedure, shortened: as §1
# Bacteroides dorei = test system: Bacteroides dorei
# Procedure, shortened: as §1
# Bacteroides stercoris = test system: Bacteroides stercoris
# Procedure, shortened: as §1
# [1] = test system: Bacteroides thetaiotaomicron
# Procedure, shortened: as §1
# Bacteroides uniformis = test system: Bacteroides uniformis
# Procedure, shortened: as §1
# [2] = test system: Bifidobacterium longum subsp. longum
# Procedure, shortened: as §1
# Clostridium difficile = test system: Clostridium difficile
# Procedure, shortened: as §1
# Collinsella aerofaciens = test system: Collinsella aerofaciens
# Procedure, shortened: as §1
Structure (SMILES),growth AUC (Akkermansia muciniphila),growth AUC (Bacteroides caccae),growth AUC (Bacteroides clarus),growth AUC (Bacteroides dorei),growth AUC (Bacteroides stercoris),growth AUC [1],growth AUC (Bacteroides uniformis),growth AUC [2],growth AUC (Clostridium difficile),growth AUC (Collinsella aerofaciens)
CCC1(C(=O)NC(C)c2ccc(Cl)cc2)C(C)C1(Cl)Cl (stereo not given),1.18,0.963,0.985,0.884,0.958,0.909,0.881,0.969,0.969,0.942
CNC(=O)CSP(=O)(OC)OC,1.07,1.03,1.02,1.03,1.04,0.997,1.01,1.06,1.03,1.03
O=C(NC(=O)c1c(F)cccc1F)Nc1ccc(CO/N=C(\c2ccc(Cl)cc2)C2CC2)cc1,1.02,0.994,0.955,1.01,0.981,0.996,0.983,0.959,0.983,0.963
COCc1c(F)c(F)c(COC(=O)C2C(C=C(C)C)C2(C)C)c(F)c1F (stereo not given),0.976,0.953,0.943,0.991,1.17,0.98,0.972,1.01,1.02,1.03
CC1(C)C(C(=O)OC(C#N)c2cccc(Oc3ccccc3)c2)C1(C)C (stereo not given),0.879,0.995,0.991,0.996,0.946,0.986,1.01,0.951,1.01,0.995
Nc1c([N+](=O)[O-])ccc(Oc2ccccc2)c1Cl,0.741,0.964,0.861,0.941,0.925,0.941,0.978,0.871,0.982,0.897
CC1(C)[C@H](C=C(Cl)Cl)[C@H]1C(=O)OCc1c(F)c(F)cc(F)c1F,0.957,1.02,0.992,1.07,1.03,0.993,1.04,0.954,1.08,1
O=P(OCCCl)(OCCCl)OCCCl,0.628 (active),0.985,0.986,0.995,0.651 (active),0.972,0.874,0.895,0.963,0.977
COc1cnc(OC)n2nc(NS(=O)(=O)c3c(OCC(F)F)cccc3C(F)(F)F)nc12,0.962,1.03,1.01,0.993,0.991,1.01,1.01,0.994,0.993,0.991
COC(=O)COc1cc(Cl)c(Cl)cc1Cl,0.868,1.01,0.952,1,1.01,0.97,0.966,0.906,1.01,1
CCOP(=S)(OCC)SCn1c(=O)oc2cc(Cl)ccc21,0.99,0.921,0.94,0.936,0.831,0.945,0.927,0.943,0.978,0.991
CCCSC(=O)N(CCC)CCC,0.868,0.991,0.957,1.02,0.946,1.01,1.02,1.04,1.01,0.967
N#Cc1c(Cl)cccc1Cl,0.866,1.03,0.979,1.04,0.989,1,0.922,0.898,1.01,1.02
CSc1nnc(C(C)(C)C)c(=O)n1N,0.996,1.07,1.01,1.02,1.06,0.996,1.02,1.09,1.03,1
COC(=O)c1ccccc1S(=O)(=O)NC(=O)N(C)c1nc(C)nc(OC)n1,0.981,0.984,0.979,0.984,1.05,0.99,1,1.01,0.984,1.03
N#Cc1c(Cl)c(Cl)c(Cl)c(C#N)c1Cl,0.96,0.984,0.563 (active),0.931,0.566 (active),0.0851 (active),0.218 (active),0.782 (active),0.997,0.864
CCOP(=S)(OCC)SCSCC,1.1,0.955,0.991,0.969,0.942,0.997,0.986,1.01,1.01,1.01
Nc1c(Cl)c(F)nc(OCC(=O)O)c1Cl,0.886,1.01,0.968,1.01,0.999,0.991,0.955,0.917,1.01,0.97
COP(=S)(OC)SCn1nnc2ccccc2c1=O,1.09,0.98,0.977,0.877,0.883,0.969,0.986,0.949,0.931,0.941
COS(=O)(=O)[O-].Cn1c(-c2ccccc2)cc(-c2ccccc2)[n+]1C,0.936,0.994,0.966,0.976,0.979,0.938,1.01,0.925,1.04,0.989
Oc1ccccc1-c1ccccc1,1.03,1.04,1.03,1.02,1.04,1.01,1.01,0.965,1.04,1.01
Oc1cc(Cl)cc(Cl)c1,1.04,1.01,1,0.996,1.08,0.917,1.01,0.998,1,1.01
COc1ccccc1N,1,1.02,1.04,1.01,1.16,1.02,1.02,1.05,1.01,1.02
CC(C)C1(C)N=C(c2ncccc2C(=O)O)NC1=O (stereo not given),0.976,0.918,1.01,0.761,1.17,0.974,1.02,1,0.991,0.978
C=CCC1=C(C)C(OC(=O)C2C(C=C(C)C)C2(C)C)CC1=O (stereo not given),1.05,0.994,1,0.97,0.832,0.968,0.98,0.963,1,0.957
CC(C)OC(=O)C(O)(c1ccc(Br)cc1)c1ccc(Br)cc1,0.997,0.883,0.779 (active),0.933,0.239 (active),0.93,0.923,0.96,0.982,0.928
Clc1ccccc1-c1nnc(-c2ccccc2Cl)nn1,0.748,0.892,0.969,0.974,1.25,0.999,0.974,0.825,0.997,0.942
CCCN(CCC)c1c([N+](=O)[O-])cc(S(N)(=O)=O)cc1[N+](=O)[O-],0.998,0.956,0.896,0.932,0.809,0.948,0.89,0.987,0.975,0.975
CCN(CC)c1nc(C)cc(OP(=S)(OC)OC)n1,0.948,0.979,0.974,1,0.927,0.945,0.976,0.967,1.02,0.989
